Most compounds without a hit are left out; they make up all but 2.6% or so of the library.
Cruzain Triton = qHTS Assay for Promiscuous and Specific Inhibitors of Cruzain (with detergent); Cruzipain (Trypanosoma cruzi), P25779; purified cruzain, Z-FR-AMC fluorescence, 0.01% Triton; Potency, µM, without a hit: max response, negative = inhibition, usual class: inhibitors; 200,000 tested, 0.43% active;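 note: plate controls were neutral wells for no effect and buffer without enzyme for full effect; nearly all actives have a fitted effect of over 40% in size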
Target sequence (P25779 123-467 limits assumed): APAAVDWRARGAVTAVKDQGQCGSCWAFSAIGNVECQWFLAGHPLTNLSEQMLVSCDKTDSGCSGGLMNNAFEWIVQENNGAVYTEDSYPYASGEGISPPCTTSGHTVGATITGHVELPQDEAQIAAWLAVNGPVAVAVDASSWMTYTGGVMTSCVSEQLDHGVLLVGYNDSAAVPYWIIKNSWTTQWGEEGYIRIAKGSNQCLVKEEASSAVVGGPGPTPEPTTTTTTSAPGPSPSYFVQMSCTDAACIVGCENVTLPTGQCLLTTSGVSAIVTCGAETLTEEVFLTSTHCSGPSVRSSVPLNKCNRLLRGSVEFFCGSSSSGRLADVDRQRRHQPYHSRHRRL
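15 min RT preincubation of 1.5 nM cruzain with compound, then 2 uM Z-FR-AMC added; kinetic AMC fluorescence, 60 s delta. Triton X-100 0.01%, pH 5.5.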
Cruzain noTriton = qHTS Assay for Promiscuous and Specific Inhibitors of Cruzain (without detergent) | AID 1476, 2009 | Cruzipain (Trypanosoma cruzi), P25779 | purified cruzain, Z-FR-AMC fluorescence, no detergent | 200,000 tested, 2.3% active | Potency, µM, inactives show max response, negative = inhibition, most hits filed as inhibitors;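 note: plate controls were enzyme without inhibitor for no effect and buffer without enzyme for full effect; nearly all actives have a fitted effect of over 40% in size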
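Detergent-free condition (0.00005% Triton X-100) in acetate buffer pH 5.5 with DTT. 1.5 nM enzyme and compound were pre-mixed 15 min, then 2 uM Z-FR-AMC substrate added; reaction progress from fluorescence change between first and third reads (60 s).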
An asterisk follows results filed as active; ? = inconclusive. Calls come from the whole dose curve; as a rule, active = well fitted curve in the direction sought with a large enough effect; inconclusive = small, poorly fitted or top-dose-only effect, or another doubt; inactive = no such curve, though single readings can be large; an effect the other way counts as inactive or inconclusive. Potency is the fitted concentration of half-maximal effect.

SMILES | Cruzain Triton | Cruzain noTriton
CCN(C(=O)c1sc2nc3n(c(=O)c2c1C)CCCC3)c1ccccc1F | -4% | 4%
COc1ccc2nc(NC(=O)CCc3nc(-c4ccccc4F)no3)sc2c1 | 0% | 7.9µM*
O=C(Nc1c(C(=O)N2CCN(c3ccccc3F)CC2)oc2ccccc12)c1ccccc1F | -5% | 20µM*
CCOc1ccc(NC(=O)CCS(=O)(=O)c2cc3c4c(c2)CCN4C(=O)CC3)cc1 | 0% | -11%
Cc1c(-c2ccc(Cl)cc2)c(=O)oc2ccc(OC(=O)N3CCOCC3)cc12 | -4% | ?
CCOc1ccc(NC(=O)/C(C#N)=C/c2ccc(N3CCCC3)c(C)c2)cc1 | -7% | 10µM*
CCOC(=O)C1CCN(C(=O)Cn2nc(CC)n3c(cc4sccc43)c2=O)CC1 | -3% | 1%
Cc1ccccc1NC(=O)COC(=O)/C=C/c1cn(-c2ccccc2)nc1-c1cccnc1 | -5% | 25µM*
COc1cccc(NC(=O)Nc2cc(-c3cn4cccnc4n3)ccc2OC)c1 | -10% | ?
O=C(Nc1ccccc1)C(=O)c1cn(CC(=O)N2CCCCC2)c2ccccc12 | -9% | -20%
Cc1ccc(C)c(N2CCN(S(=O)(=O)c3ccc4[nH]c5c(c4c3)CCCCC5)CC2)c1 | 0% | 7.9µM*
O=C(COc1cccc(F)c1)N[C@@H](Cc1ccccc1)c1nc2ccccc2[nH]1 | 13µM* | -1%
Cc1cc(C(=O)NC2=NCCS2)cs1 | -2% | -4%
COc1cccc(CN2CC(O)=C(c3nc(-c4ccc(Cl)cc4)cs3)C2=N)c1 | -10% | 13µM*
Cc1[nH]n(-c2ncc(-c3ccccc3)s2)c(=O)c1C(c1ccc(Br)cc1)C(C#N)C#N (stereo unspecified) | ? | 13µM*
COc1ccc2c(c1)C(=O)[C@@H](OC(=O)N[C@H](C)C1CCCCC1)[C@H](c1ccc(OC)c(Br)c1)O2 | -2% | -13%
CCOC(=O)C1CCN(C(=O)Nc2ccc3nc(-c4ccco4)c(-c4ccco4)nc3c2)CC1 | 14µM* | ?
CC(C)Nc1nc2c(-c3cccc(Br)c3)nnn2c2ccccc12 | -3% | 0%
COc1cc(/C=C2\SC(=S)N(CC(=O)Nc3ccccn3)C2=O)cc(OC)c1OC | -13% | -2%
COC(=O)c1ccc(NC(=O)CN2C(=O)c3cccc4cccc2c34)cc1 | 1% | 2%
CCOC(=O)C1=C(CN(CC)Cc2ccccc2)NC(=O)NC1c1ccc(Cl)cc1 (stereo unspecified) | -9% | -6%
O=C=Nc1ccc(Cc2ccc(N=C=O)cc2)cc1 | -19% | 16µM*
O=C(Nc1nc(-c2ccccc2)cs1)C1CCCCN1S(=O)(=O)c1ccc(Cl)cc1 (stereo unspecified) | -3% | ?
CCc1ccc(C2C(C#N)=C(N)SC(N)=C2C#N)cc1 | -18% | -12%
COC(=O)c1cc2sc(Cl)cc2n1CC(=O)NCCC(C)C | 3% | 25µM*
SMILES | Cruzain Triton | Cruzain noTriton
CN1c2ccccc2C(C)(C)C12C=Nc1c(cc(N3CCOCC3)c3ccccc13)O2 (stereo unspecified) | 1% | 25µM*
Cc1ccccc1NC(=O)c1ccc(Nc2c([N+](=O)[O-])cc([N+](=O)[O-])c3ccccc23)cc1 | -6% | 32µM*
O=C(COC(=O)COc1ccc(Cl)cc1)NC1CCCCC1 | 0% | 2%
COc1cc(C(=O)Nc2nc(-c3cc(C)ccc3C)c(C)s2)ccc1OCC(=O)Nc1ccc(F)cc1 | -5% | 20µM*
CCOc1ccc(N=C2NC(=O)S/C2=C\c2ccc(Cl)cc2)cc1 | -2% | 4µM*
Cc1ccc(NC(=O)Cn2c(=O)c(C(F)(F)F)nc3ccccc32)cc1C | 2% | -3%
Cc1cccc(Cn2cc(S(=O)(=O)c3ccc(Cl)cc3)c(=O)c3cc4c(cc32)OCO4)c1 | -3% | ?
CCC(=O)Nc1ccc(S(=O)(=O)NCc2cccn2Cc2cccc(C)c2)cc1 | -7% | 6%
COc1ccc(-c2noc(-c3ccc(N4CCOCC4)c([N+](=O)[O-])c3)n2)cc1OC | -4% | 12%
COc1cccc(OCCCn2cc(/C=C3/C(=N)N4C=C(C)SC4=NC3=O)c3ccccc32)c1 | -2% | 13µM*
CC(C)[C@H](NC(=O)OCc1ccccc1)C(=O)N[C@H](C=O)Cc1ccccc1 | 0.032µM* | 0.032µM*
CCOc1ccc(Nc2oc(-c3ccc(Cl)cc3)nc2C#N)cc1 | 2% | ?
CC(C)(C)OC(=O)N/N=C/c1ccc(N2CCOCC2)s1 | -5% | 8%
COc1ccc(/C=N/NC(=O)c2ccco2)cc1Cn1nc(C)cc1C | -4% | -5%
Cc1ccc(-n2ncc3c(N4CCN(Cc5ccccc5)CC4)ncnc32)cc1Cl | 0% | -9%
O=C1C2C3C=CC(C4CC34)C2C(=O)N1/N=C/c1ccc([N+](=O)[O-])s1 (stereo unspecified) | -2% | -1%
O=C(O)/C=C\c1ccc(Cn2ccnc2)cc1 | 2% | -10%
CCCCCN1C(C(=O)c2ccccc2)=C(NC(C)=O)c2ccccc2S1(=O)=O | -11% | 4%
COC(=O)NC(=S)Nc1ccc(Oc2ccc(Cl)cc2Cl)c(Cl)c1 | -4% | 25µM*
COc1ccc(/C=N/NC(=O)c2nc(Cl)c(Cl)c(N)c2Cl)cc1COc1ccccc1F | 0% | -8%
O=C=Nc1ccc(Cc2ccc(N=C=O)cc2)cc1 (tested in a mixture with another compound) | 0% | 3%
CC1CCN(CCOc2ccc(OCc3ccccc3)cc2)CC1 | 0% | -12%
O=S(=O)(NCCc1nnc2ccc(SCc3ccc(C(F)(F)F)cc3)nn12)c1ccccc1 | -11% | ?
Cc1ccc(/C=C/C(=O)c2nc3ccccc3[nH]2)cc1 | 3% | -8%
Cc1cc(/C=C2\SC(=S)NC2=O)c(C)n1C1CC1 | 0% | 16µM*
SMILES | Cruzain Triton | Cruzain noTriton
Cc1cc(/C=C2/NC(=O)N(Cc3ccccc3F)C2=O)c(C)n1-c1ccccn1 | -6% | ?
Cn1cnc(S(=O)(=O)N2CCCC(C(=O)Nc3ccc(OC(F)(F)F)cc3)C2)c1 (stereo unspecified) | -1% | 6%
COc1ccc(-c2nc(C)c(CCNC(=O)c3c(F)cccc3F)s2)cc1 | -13% | -17%
COc1ccc(N(Cc2cc3cccc(C)c3[nH]c2=O)C(=O)c2cccc(Cl)c2)cc1 | -7% | ?
CSc1nc2n(n1)C(c1cccc(F)c1)C(C(=O)Nc1ccc(C)cc1C)=C(C)N2 (stereo unspecified) | 8% | 10µM*
CC(C)Cc1nn2c(=O)cc(COC(=O)c3ccc(NC(=O)CCc4ccccc4)cc3)nc2s1 | 1% | -14%
Cc1cccc(C)c1NC(=O)Cn1nnc(-c2ccc(N3CCOCC3)cc2)n1 | -4% | 20µM*
Cn1ncc2c(NCc3ccc(Cl)cc3)ncnc21 | 0% | -9%
O=C1N/C(=C/c2ccco2)C(=O)N1Cc1ccccc1F | -7% | 1%
COCCn1c(-c2ccco2)csc1=Nc1cccnc1 | -3% | 0%
O=C1OCCN1C(=O)[C@H]1[C@H](c2ccc(Cl)cc2)C(c2ccc(F)cc2)=NN1c1ccc(Br)cc1 | -13% | 11µM*
COc1cc(-c2cc3n(C)c(C)c(CCC(=O)NCc4ccccc4)c(=O)n3n2)cc(OC)c1OC | -1% | 1%
